According to PubChem BioAssay (NCATS):
Records with an inconclusive call do not appear. Calls of active or inactive are those of the source. The call rests on the fitted dose curve; in most records, active means well fitted cell-killing curve with a large enough effect; inconclusive means small, poorly fitted or top-dose-only effect, or effect the other way; inactive means no such curve, though single readings can be large or run the other way. Non-standard residues stand in square brackets, D forms with d. Residues, ends and D or L forms follow the SMILES beside them. Peptide text beside a SMILES is read from it. *: point of attachment. Sta = CC(C)C[C@H](N)[C@@H](O)CC(=O)O; Isovaleryl = CC(C)CC(=O)*

assay: Quantitative High-Throughput drug screen in 47 multiple myeloma cell lines against the NCATS MIPE library collection: KMS28PE_JCRB cell viability assay (AID 1918983); settings: KMS28PE multiple myeloma viability, CellTiter-Glo ATP, 48 h; series mostly up to 45.8 µM; viability, % of DMSO control: at the top concentration; further: nearly all actives have a fitted effect of over 35% in size
Source text: PI: Beverly A. Mock Ph.D.
Laboratory of Cancer Biology and Genetics,
Center for Cancer Research, National Cancer Institute,
National Institute of Health, Bethesda, Maryland
Drug resistance and disease progression are common in multiple myeloma (MM) patients, underscoring the need for new therapeutic combinations. […] We hypothesized that effective combinations would reduce MYC expression and enhance p16 activity. […] These preclinical data identify potentially useful drug combinations for evaluation in drug-resistant MM and reveal potential mechanisms of combined drug sensitivity.
Described herein is the primary MIPE qHTS used to cherrypick compounds. Validated compounds were then further tested for potential synergistic activiy.
[1] Peat TJ, Gaikwad SM, Dubois W, Gyabaah-Kessie N, Zhang S, Gorjifard S, Phyo Z, Andres M, Hughitt VK, Simpson RM, Miller MA, Girvin AT, Taylor A, Williams D, D'Antonio N, Zhang Y, Rajagopalan A, Flietner E, Wilson K, Zhang X, Shinn P, Klumpp-Thomas C, McKnight C, Itkin Z, Chen L, Kazandijian D, Zhang J, Michalowski AM, Simmons JK, Keats J, Thomas CJ, Mock BA. Drug combinations identified by high-throughput screening promote cell cycle transition and upregulate Smad pathways in myeloma. Cancer Lett. 2023 Aug 1;568:216284. doi: 10.1016/j.canlet.2023.216284. Epub 2023 Jun 24. PMID: 37356470; PMCID: PMC10408729.
SEQUENCE No. (e.g., 1, 2, 3, etc.); […] (e.g., Cells, Incubation, Reagent, etc.); VALUE and DESCRIPTION.
1; Cells; 5 uL; white, solid bottom 1536-well Greiner assay plate.
2; Compounds; 23 nL; Kalypsis pin tool (Wako USA) equipped with a 1536-well pin head to transfer to the assay plates.
3; Incubation; 48 hours; 37C incubation.
4; Reagent;5uL; CellTiter Glo (Promega).
5; Detector; 425V; Luminescence; Viewlux PerkinElmer.
NOTES (numbers refer to Sequence numbers above)
1. The cell-based screening methods employed in this study were like those previously published. Briefly, the corresponding myeloma cell lines were screened in 1,536-well plates with 500 cells, 5-uL per well for inhibition of cell viability (assessed by measuring ATP levels with CellTiterGlo).
2. NCATS MIPE 4.0 library of approved and investigational drugs were added using the Kalypsis pin tool. Wells treated with DMSO only for 100% viability and media only for 0% viability were used as controls.
3. The assay plates were covered and incubated for 48 hours in a 37C, 5% CO2 incubator with controlled humidity.
4. After 48 hours, CellTilter-GloTM luminescent substrate mix (Promega) reagent was added to the assay plate and plates we incubated for 5 min at room temperature.
5. Signal was measured as median relative luminescence units on a ViewLux (PerkinElmer) multiplate reader.
[1] Heske CM, Davis MI, Baumgart JT, Wilson K, Gormally MV, Chen L, Zhang X, Ceribelli M, Duveau DY, Guha R, Ferrer M, Arnaldez FI, Ji J, Tran HL, Zhang Y, Mendoza A, Helman LJ, Thomas CJ. Matrix Screen Identifies Synergistic Combination of PARP Inhibitors and Nicotinamide Phosphoribosyltransferase (NAMPT) Inhibitors in Ewing Sarcoma. Clin Cancer Res. 2017 Dec 1;23(23):7301-7311. doi: 10.1158/1078-0432.CCR-17-1121. Epub 2017 Sep 12. PMID: 28899971; PMCID: PMC6636827.
Potency means the concentration at half of the fitted maximal effect.

SMILES	viability, % of DMSO control	Potency
O=C(c1ccccc1)c1ccc2n1CCC2C(=O)O (stereo not given)	129% (inactive)	
CCCCN(CCCC)CCC(O)c1cc2c(Cl)cc(Cl)cc2c2cc(C(F)(F)F)ccc12 (stereo not given)		23.5 µM (active)
CC(C)Oc1ccc2c(=O)c(-c3ccccc3)coc2c1		14.8 µM (active)
Cc1cc(=O)c2c(O)c3c(O)cc(=O)c4c3c3c(cc(O)c1c23)C(C)(C)C=4O		6.62 µM (active)
Nc1ncn([C@H]2C[C@H](O)[C@@H](CO)O2)c(=O)n1	158% (inactive)	
Nc1ccc(S(N)(=O)=O)cc1	118% (inactive)	
C=CCc1cc(OC)c(O)c(C(=O)NCCO)c1	121% (inactive)	
COc1cc2nc(N3CCN(C(=O)C4CCCO4)CC3)nc(N)c2cc1OC (stereo not given)	104% (inactive)	
CC(S)C(=O)NCC(=O)O (stereo not given)	122% (inactive)	
CC(C)[C@H](N)C(=O)OCCOCn1cnc2c(=O)[nH]c(N)nc21		14.8 µM (active)
CN(C)[C@@H](CCOc1cccc2ccccc12)c1ccccc1		20.9 µM (active)
C[C@H](Cc1ccc(O)c(O)c1)[C@@H](C)Cc1ccc(O)c(O)c1	106% (inactive)	
O=C(O)c1cccc(-c2noc(-c3ccccc3F)n2)c1		14.8 µM (active)
Cc1cccc(-c2[nH]ncc2-c2ccc3ncccc3n2)n1	130% (inactive)	
Nc1nc(OCc2ccccc2)c2[nH]cnc2n1	136% (inactive)	
CC(C)(S)[C@@H](N)C(=O)O	132% (inactive)	
O=C(O)c1cn(-c2ccc(F)cc2)c2cc(N3CCNCC3)c(F)cc2c1=O	108% (inactive)	
CN(C)C(=O)COC(=O)Cc1ccc(OC(=O)c2ccc(N=C(N)N)cc2)cc1	154% (inactive)	
O=Nc1c(-c2c(O)[nH]c3cc(Br)ccc23)[nH]c2ccccc12		23.5 µM (active)
Cc1cccc(C#Cc2ccccc2)n1	135% (inactive)	

SMILES	viability, % of DMSO control	Potency
O=C(CS(=O)Cc1ccco1)NCC=CCOc1cc(CN2CCCCC2)ccn1 (stereo not given)	161% (inactive)	
CN(c1nccc(=O)[nH]1)C1CCN(c2nc3ccccc3n2Cc2ccc(F)cc2)CC1	136% (inactive)	
O=C1c2ccccc2-c2n[nH]c3cccc1c23	137% (inactive)	
CC1=C(C)C(=O)C(C(CCCCCC(=O)O)c2ccccc2)=C(C)C1=O (stereo not given)	99.6% (inactive)	
CN(C)c1ccc(O)c2c1C[C@H]1C[C@H]3[C@H](N(C)C)C(=O)C(C(N)=O)=C(O)[C@@]3(O)C(=O)C1=C2O		20.9 µM (active)
Nc1nc(N)c(N=O)c(OCC2CCCCC2)n1		14.8 µM (active)
COC(=O)C1=C(C)NC(C)=C(C(=O)OC(C)C)C1c1cccc2nonc12 (stereo not given)		18.7 µM (active)
Cc1cc(O)c2c(c1)C(=O)c1cc(O)cc(O)c1C2=O		10.5 µM (active)
O=c1cc(N2CCOCC2)oc2c(-c3ccccc3)cccc12		10.5 µM (active)
O=c1ccc2ccc(O)c(O)c2o1	136% (inactive)	
C[C@]12CCC(=O)C=C1CC[C@@H]1[C@H]2[C@@H](O)C[C@@]2(C)[C@H]1CC[C@]2(O)C(=O)CO	138% (inactive)	
NS(=O)(=O)c1cc(C(=O)O)c(NCc2ccco2)cc1Cl	96.3% (inactive)	
CCN(CCO)CCCC(C)Nc1ccnc2cc(Cl)ccc12 (stereo not given)	126% (inactive)	
CC(=O)O[C@H]1C(=O)[C@@]2(C)C([C@H](OC(=O)c3ccccc3)[C@]3(O)C[C@H](OC(=O)[C@H](O)[C@@H](NC(=O)c4ccccc4)c4ccccc4)C(C)=C1C3(C)C)[C@]1(OC(C)=O)CO[C@@H]1C[C@@H]2O (stereo not given in full)	76.3% (inactive)	
CCN(CC)CCOc1ccc(Cc2ccccc2)cc1		20.9 µM (active)
CCOC(=O)C1=C[C@@H](OC(CC)CC)[C@H](NC(C)=O)[C@@H](N)C1	98% (inactive)	
COC(=O)[C@H](Cc1ccccc1)NC(=O)[C@@H](N)CC(=O)O (H-Asp-Phe-OMe)	101% (inactive)	
C[C@@H](c1ncncc1F)[C@](O)(Cn1cncn1)c1ccc(F)cc1F	105% (inactive)	
CC(C)CC(=O)N[C@H](C(=O)N[C@H](C(=O)N[C@@H](CC(C)C)[C@@H](O)CC(=O)N[C@@H](C)C(=O)N[C@@H](CC(C)C)[C@@H](O)CC(=O)O)C(C)C)C(C)C (Isovaleryl-VV[Sta]A[Sta]-OH)	156% (inactive)	
CCOc1cc(CC(=O)N[C@@H](CC(C)C)c2ccccc2N2CCCCC2)ccc1C(=O)O	125% (inactive)	
